# Experimental data taken from the supplement of paper PMC7156485.
# How the values were obtained:
# Details in all cases: concentration: 10 µM; 24 h
# HCC1569 [1] = test: cell number relative to DMSO (% of DMSO); higher = more cells (less growth inhibition / toxicity)
# How it was run: (§1)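 Cell number or H1.0 nuclear intensity appears as percent of the plate control, based on the median of replicates. Measurements came from HCC1569 and TDF cells exposed in triplicate to compounds at 10 µM for 24 h at 37 °C, then imaged in six fields per well at ×10. Positional effects were smoothed out of HCC1569 values.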
# TDF [2] = test: as above
# How it was run: as §1
# TDF [3] = test: H1.0 immunofluorescence intensity relative to DMSO (% of DMSO); higher = stronger H1.0 induction, active = 120 or more
# How it was run: as §1
# HCC1569 [4] = test: H1.0 immunofluorescence intensity relative to DMSO (% of DMSO); higher = stronger H1.0 induction, active = 140 or more
# How it was run: as §1
# 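Wherever H1.0 immunofluorescence intensity relative to DMSO is given: TDF is a line of transformed human dermal fibroblasts of mesenchymal origin.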
# 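Wherever cell number relative to DMSO is given: TDF denotes transformed human dermal fibroblasts of mesenchymal origin.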
Structure (SMILES),cell number (HCC1569 [1]),cell number (TDF [2]),H1.0 immunofluorescence intensity (TDF [3]),H1.0 immunofluorescence intensity (HCC1569 [4])
Cl.Cl.Fc1ccc(C(c2ccc(F)cc2)N2CCN(CC=Cc3ccccc3)CC2)cc1 [Flunarizine dihydrochloride],101,110,89.1 (inactive),97.3 (inactive)
CC(C)(C)NCC(O)c1ccc(O)c(CO)c1 (stereo unspecified) [Salbutamol],99.7,99.3,95.9 (inactive),101 (inactive)
Cl.O=C1NCC2(CCN(CCc3ccccc3)CC2)O1 [Fenspiride hydrochloride],98.2,105,93.2 (inactive),91 (inactive)
CN(C)CCCn1cc(C2=C(c3c[nH]c4ccccc34)C(=O)NC2=O)c2ccccc21,86.2,79.5,115 (inactive),139 (inactive)
NC(=NCc1ccccc1)NC(=O)c1nc(Cl)c(N)nc1N [Benzamil],99.9,99.9,98.7 (inactive),112 (inactive)
COc1ccc(C(C)=O)c(O)c1 [Paeonol],99,102,92.9 (inactive),101 (inactive)
Cl.Cl.O=S(=O)(c1cccc2cnccc12)N1CCCNCC1,107,95,99.5 (inactive),94.3 (inactive)
N#Cc1cnc2cnc(NCc3cccnc3)cc2c1Nc1ccc(F)c(Cl)c1 [Tpl2 Kinase Inhibitor],69.9,74.3,92.6 (inactive),185 (active)
Nc1ncn(C2OC(CO)C(O)C2O)c(=O)n1 (stereo unspecified) [5-azacytidine],65.7,78,101 (inactive),150 (active)
